Test results: PubChem BioAssay (NCI)
This is part of a sample that, as a whole, favours compounds with a hit. Of some 79,000 tested, about 15% had one in any assay. A number with no mark means an inactive call. The source made the active and inactive calls. Rule as the data show it: active = growth inhibition above about 70%; inactive = the rest.

Test: NCI Yeast Anticancer Drug Screen. Data for the rad14 strain (AID 159);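 also: 0% = growth of vehicle-treated control cultures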
Conditions: S. cerevisiae rad14 strain growth inhibition, active compounds read high
Method: Growth inhibition of yeast strains with defined genetic alterations is measured as a screen for potential anti-cancer activity. Selected strains with alterations in DNA damage repair or cell cycle control were exposed to compounds and growth inhibition was measured relative to vehicle treated controls. The strain used in this assay is rad14

Compound | growth inhibition (at 1.2 µM) [%] | growth inhibition (at 3.7 µM) [%] | growth inhibition (at 11.0 µM) [%] | growth inhibition (at 33.0 µM) | growth inhibition (at 100.0 µM)
CCN(CC)CCNc1ccc(C)c2sc3ccc(O)cc3c(=O)c12 | 23 | 29 | 34 | 93% (active) | 99% (active)
CC(C)C(=O)CC(Sc1ccc(N)cc1)c1ccccc1 (stereo not given) | 1 | 2 | 6 | 25% | 46%
N#CCCC1C(C#N)C2(Cl)CC1(Cl)C(Cl)=C2Cl (stereo not given) | -44 | -36 | -20 | 77% (active) | 98% (active)
CC1(C)CC(=O)C(C(=O)Nc2cccs2)=C(O)C1 | -10 | 2 | 10 | 92% (active) | 98% (active)
CCOP(=O)(OCC)/C(C#N)=C/c1cccc(Oc2ccccc2)c1 | -40 | -39 | 35 | 94% (active) | 96% (active)
O=C(O)/C=C\C(=O)Nc1ccc2c(c1)Cc1cc(Cl)ccc1-2 | -3 | -4 | -3 | 4% | 29%
C1=CCN([B-](c2ccccc2)[C+]2CCCCC2)C=C1 | -1 | -2 | 1 | 28% | 99% (active)
Cc1cc(Cl)ccc1NC(=O)/C(Cl)=C(/Cl)C(=O)O | 2 | 5 | 13 | 34% | 100% (active)
